The whole screen tested about 310,000 compounds, of which about 14,000 (4.5%) showed an effect of 50% or more. The effect is printed as a negative number. The list comes from a sample in which strong results are over-represented; it also holds similar structures and randomly drawn compounds.
target: human ether-à-go-go-related gene (hERG) potassium channel (human, UniProt Q12809); experiment: primary screen, population patch clamp on CHO cells stably expressing hERG; higher = less effect of the substance
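Note: peak tail current of the secondary pulse compared with the same well before compound.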

Chain of human ether-à-go-go-related gene (hERG) potassium channel (Q12809 whole entry, looked up): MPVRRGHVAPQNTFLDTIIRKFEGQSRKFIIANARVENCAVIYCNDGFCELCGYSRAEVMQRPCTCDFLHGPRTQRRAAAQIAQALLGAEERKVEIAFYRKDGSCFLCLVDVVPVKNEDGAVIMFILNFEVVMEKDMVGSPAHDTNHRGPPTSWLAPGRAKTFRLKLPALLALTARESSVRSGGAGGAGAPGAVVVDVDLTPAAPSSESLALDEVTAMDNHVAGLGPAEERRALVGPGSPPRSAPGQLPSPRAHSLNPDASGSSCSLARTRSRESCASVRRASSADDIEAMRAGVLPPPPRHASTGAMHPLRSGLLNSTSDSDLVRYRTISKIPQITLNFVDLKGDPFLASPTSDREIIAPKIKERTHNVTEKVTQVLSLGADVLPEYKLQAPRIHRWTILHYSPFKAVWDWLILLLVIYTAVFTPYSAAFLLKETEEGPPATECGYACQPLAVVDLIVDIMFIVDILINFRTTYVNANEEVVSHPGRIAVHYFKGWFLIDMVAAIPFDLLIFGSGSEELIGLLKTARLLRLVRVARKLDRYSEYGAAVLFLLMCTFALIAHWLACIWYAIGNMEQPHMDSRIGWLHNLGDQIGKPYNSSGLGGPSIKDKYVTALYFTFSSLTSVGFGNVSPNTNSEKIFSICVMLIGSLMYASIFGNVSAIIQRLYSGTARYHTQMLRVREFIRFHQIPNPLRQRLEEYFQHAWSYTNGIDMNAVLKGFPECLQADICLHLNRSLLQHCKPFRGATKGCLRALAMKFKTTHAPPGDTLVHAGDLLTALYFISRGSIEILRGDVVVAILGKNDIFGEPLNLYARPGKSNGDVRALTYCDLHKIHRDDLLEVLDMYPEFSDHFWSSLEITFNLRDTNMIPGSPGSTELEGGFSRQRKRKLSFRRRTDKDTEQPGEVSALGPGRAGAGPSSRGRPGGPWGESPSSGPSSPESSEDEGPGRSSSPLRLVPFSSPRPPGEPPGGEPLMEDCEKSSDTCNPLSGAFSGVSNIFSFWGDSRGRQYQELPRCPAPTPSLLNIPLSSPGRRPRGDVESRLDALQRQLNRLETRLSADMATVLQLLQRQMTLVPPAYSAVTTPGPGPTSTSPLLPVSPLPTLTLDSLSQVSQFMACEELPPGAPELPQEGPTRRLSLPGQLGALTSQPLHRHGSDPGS

SMILES | hERG current change (%, negative = inhibition) at 10uM [%]
CCN(CC(=O)NCc1cccs1)C(=O)c1ccc(S(=O)(=O)N(C)C)cc1 | 48.6
COC(=O)c1c(NC(=O)C(C)C)sc2c1C(C(=O)OC)CC2 (stereo not drawn) | 11.8
Cc1ccc(N2C(=O)C(NC(=O)c3c(F)cccc3F)(C(F)(F)F)C3=C2CC(C)(C)CC3=O)cc1 (stereo not drawn) | 9.34
CCOc1ccc(NC(=S)NC(=O)/C=C/c2ccc(OC)cc2)c([N+](=O)[O-])c1 | 7.26
CC1(C)CC(=O)C=C(c2cccc3c2oc2ccccc23)C1 | -2.67
COc1ccc(N2CC(C(=O)Nc3nc4ccc(F)cc4s3)CC2=O)c(OC)c1 (stereo not drawn) | -56.3
FC(F)(F)c1cccc(Cc2noc(CN3CCCCC3c3ccccn3)n2)c1 (stereo not drawn) | -8.11
CC(=O)Oc1ccccc1C(=O)N(C1CCCCC1)C1CCCCC1 | 15.3
O=C1S/C(=C\c2ccccn2)C(=O)N1Cc1ccccc1F | 9.45
CCCOc1ccc(CSC2=NCCN2)cc1[N+](=O)[O-] | -66.7
COc1ccc(C(C#N)C2(C)OCCO2)cc1OC (stereo not drawn) | -4.08
COCCCNC(=O)CN(C1CCCCC1)S(=O)(=O)c1ccc(C)cc1 | -0.742
Cc1sc2ncnc(N(C)Cc3ccco3)c2c1C | -4.64
Cc1ccc(C)c(NC(=S)N2CCN(Cc3ccccc3)CC2)c1 | 11.2
COC(=O)c1ccc(Nc2cc(C)nc3nc(C)nn23)cc1 | -37.8
CCOC(=O)C1(Cc2ccccc2)CCN(Cc2cnn(CC)c2)CC1 | -21.2
O=C(Nc1ccc2c(c1)OCO2)Nc1ccc(Cl)cc1Cl | 9.53
Cc1ccccc1C1c2[nH]c3ccccc3c2CCN1C(=O)c1ccc(=O)n(C)n1 (stereo not drawn) | -10.6
CC(=O)N1N=C(c2ccc3nccnc3c2)CC1c1ccccc1 (stereo not drawn) | -34.9
CCN1CCCC1CNS(=O)(=O)c1ccc(F)c(Cl)c1 (stereo not drawn) | 9.12
C=CCn1c(SCC(=O)CC(=O)OCC)nc2cc(C(=O)N3CCC(C(N)=O)CC3)ccc2c1=O | 13.7
Cc1ccc(C(=O)c2coc3ccc(O)c(Cl)c23)cc1 | -26.5
O=C(c1ccccc1)c1ccc(-c2ccc(O)cc2)cc1 | 10.1
Cc1ccc(S(=O)(=O)N2CCN(CC(=O)N/N=C\c3cccnc3)CC2)cc1 | 0.297
CC(=O)Nc1ccc(NC(=O)Nc2ccccc2)cc1 | 10.5
CC(C)n1nc(C(=O)N2CCN(S(=O)(=O)c3cccs3)CC2)c2ccccc2c1=O | -28.7
CN(C)CCN(C(=O)c1ccc(S(=O)(=O)N(C)CC2CCCO2)cc1)c1nc2cc3c(cc2s1)OCO3.Cl (stereo not drawn) | -43.2

SMILES | hERG current change (%, negative = inhibition) at 10uM [%]
CC(C)c1ccc(C2NC(=O)NC3=C2CCc2ccccc23)cc1 (stereo not drawn) | -33.5
Cc1ccccc1C(=O)Nc1ccnn1C1CCN(CC2CC=CCC2)CC1 (stereo not drawn) | -72.6
C=C(C)c1cccc(C(C)(C)NC(=O)NCC2CCCO2)c1 (stereo not drawn) | 3.74
Cc1ccc(C(=O)CSc2nc(N)cc(=O)[nH]2)cc1 | 2.68
CC1CCCCN1C(=O)CSc1nnc(-c2ccco2)n1C (stereo not drawn) | 4.88
CCC(c1nnnn1Cc1ccc(OC)cc1)N1CCN(C(=O)c2ccco2)CC1.Cl (stereo not drawn) | -55.5
Cc1sc2ncn(CC(=O)N3CCN(c4ccc(F)cc4)CC3)c(=O)c2c1S(=O)(=O)N1CCOCC1 | -64.3
COC(=O)CCCC(=O)N1CCCC(N(C)CCc2ccccc2)C1 (stereo not drawn) | -40.6
CCc1ccccc1NC1c2ccccc2C(=O)N1c1cc(C)ccn1 (stereo not drawn) | -1.18
O=C(NC1CCCCC1)C(c1ccc2ncccc2c1)N(Cc1cccs1)C(=O)c1cccs1 (stereo not drawn) | -51.3
CC(=O)Nc1ccccc1C(F)(F)F | 21.2
CCOc1cc(C)nc(N2CCC(C(=O)Nc3ccccc3OCC)CC2)n1 | 5.62
CSCCCN1CCCC(CO)(Cc2ccccc2F)C1 (stereo not drawn) | -38.3
CCOC(=O)C1(CCOc2ccccc2)CCN(CC(O)CO)CC1 (stereo not drawn) | -26.9
COc1ccc(NC(=O)CCCN(C)S(=O)(=O)c2ccc(C)cc2)cc1 | -26.8
Cc1cc(=O)c2cc(Br)ccc2[nH]1 | 8.12
COc1ccccc1C(=O)N1CCN(Cc2nc3cc([N+](=O)[O-])ccc3n2C)CC1 | -67.6
O=C(CN1CCN(c2ccccc2F)CC1)c1ccc2c(c1)OCO2 | -10.3
CCOc1ccc(C(=O)N2CCN(c3cnn(-c4ccccc4)c(=O)c3Cl)CC2)cc1 | -77.8
Cc1cccc(NC(=O)c2oc3c(c2C)C(=O)CC(C)(C)C3)n1 | -14.9
Cc1ccc(C(c2nnnn2CCc2ccccc2)N2CCSCC2)cc1 (stereo not drawn) | -13.5
O=C(NC1CCCCC1)N(Cc1nc2ccccc2c(=O)[nH]1)C1CCCCC1 | 2.79
O=C(COc1ccccc1)NCC(=O)N/N=C/c1ccc(Br)cc1 | -14.6
O=C(CSc1ccc2nnc(-c3ccccn3)n2n1)N1CCN(c2ccccc2)CC1 | -86.7
CC(NC(=S)NC1CCCCC1)C(c1cccs1)N1CCOCC1 (stereo not drawn) | -0.732
Cc1c(Cl)cccc1NC(=S)N(CCN(C)C)C(C)c1ccco1 (stereo not drawn) | -55.9
CCN1CCN(CCNC(=O)c2ccc(/C=C3/Sc4ccccc4N(Cc4cccc(C)c4)C3=O)cc2)CC1 | -22

Reference: PMC4336329 (PLoS ONE, 2015)
